Experimental data taken from PubChem BioAssay (NCI).
Compounds without any hit were thinned out: in the full panel of roughly 79,000, 15% have a hit. Calls of active or inactive are those of the source. Rule as the data show it: active = growth inhibition above about 70%; inactive = the rest.

Columns and labels:
[1] = NCI Yeast Anticancer Drug Screen. Data for the rad52 strain (AID 147);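 also: 0% = growth of vehicle-treated control cultures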; conditions: S. cerevisiae rad52 mutant growth inhibition, stronger effect = higher value
How it was run: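 DNA repair-defective yeast; compound exposure; growth scored against vehicle controls.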

[2] = NCI Yeast Anticancer Drug Screen. Data for the wt1 strain (AID 149);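 also: 0% = growth of vehicle-treated wt1 cultures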; conditions: S. cerevisiae wt1 strain (SPY 50644) growth inhibition, stronger effect = higher value
How it was run: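 Using yeast strain wt1, compound-induced growth inhibition was determined against vehicle-treated cultures.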

[3] = NCI Yeast Anticancer Drug Screen. Data for the rad50EPP+ strain (AID 151);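 also: 0% = growth of vehicle-treated control cultures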; conditions: S. cerevisiae rad50 mutant strain, stronger effect = higher value
How it was run: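 rad50EPP+ yeast treated with test compounds. Readout: growth vs vehicle control.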

[4] = NCI Yeast Anticancer Drug Screen. Data for the mgt1 strain (AID 153); conditions: S. cerevisiae mgt1 mutant growth inhibition, stronger effect = higher value
How it was run: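 Growth inhibition relative to vehicle controls was scored for the mgt1 yeast strain after compound exposure.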

[5] = NCI Yeast Anticancer Drug Screen. Data for the rad50 strain (AID 155);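 also: 0% = growth of vehicle-only cultures of the same strain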; conditions: S. cerevisiae rad50 strain growth inhibition, stronger effect = higher value
How it was run: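 Relative growth inhibition (compound vs vehicle) was measured in yeast with a defined repair-gene alteration.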

[6] = NCI Yeast Anticancer Drug Screen. Data for the mec2-1 strain (AID 157); conditions: S. cerevisiae mec2-1 strain, stronger effect = higher value
How it was run: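 Growth inhibition is read against vehicle-treated controls after compound exposure of the mec2-1 yeast strain, which is defective in DNA damage repair or cell cycle control.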

[7] = NCI Yeast Anticancer Drug Screen. Data for the rad14 strain (AID 159);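 also: 0% = growth of vehicle-treated control cultures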; conditions: S. cerevisiae rad14 strain growth inhibition, stronger effect = higher value
How it was run: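 Screen for anticancer potential: a yeast strain altered in DNA damage repair is grown with compound, and reduced growth is quantified against vehicle controls.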

[8] = NCI Yeast Anticancer Drug Screen. Data for the sgs1 mgt1 strain (AID 161);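 also: 0% = growth of cultures given vehicle only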; conditions: S. cerevisiae sgs1 mgt1 strain, stronger effect = higher value
How it was run: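 Compounds are added to genetically altered yeast, and growth is compared with cultures given vehicle alone to give percent inhibition.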

[9] = NCI Yeast Anticancer Drug Screen. Data for the CLN2oe strain (AID 163);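 also: 0% = growth of vehicle-only control cultures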; conditions: S. cerevisiae CLN2oe strain, stronger effect = higher value
How it was run: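 Compound-treated yeast; growth vs vehicle ctrl = % inhibition. Genetically altered strain (cell-cycle control).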

[10] = NCI Yeast Anticancer Drug Screen. Data for the cln2 rad14 strain (AID 165);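 also: 0% = growth equal to vehicle treated cultures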; conditions: S. cerevisiae cln2 rad14 strain, stronger effect = higher value
How it was run: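 Growth inhibition, relative to vehicle-treated controls, is the read-out. The test organism is a yeast strain with defined genetic alterations, cln2 rad14.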

[11] = NCI Yeast Anticancer Drug Screen. Data for the bub3 strain (AID 167); conditions: S. cerevisiae bub3 mutant strain, stronger effect = higher value
How it was run: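 Screening used yeast with an engineered genetic alteration affecting cell cycle control. Compound-exposed cultures were compared with vehicle cultures, and reduced growth was taken as inhibition.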

[12] = NCI Yeast Anticancer Drug Screen. Data for the wt2 strain (AID 169);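 also: 0% = growth of vehicle-treated yeast cultures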; conditions: S. cerevisiae wt2 strain growth inhibition, stronger effect = higher value
How it was run: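 Compound exposure of yeast; growth compared with vehicle controls; inhibition reported.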

[13] = NCI Yeast Anticancer Drug Screen. Data for the mlh1 strain (AID 171);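 also: 0% = growth of vehicle-treated control cultures of the same strain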; conditions: S. cerevisiae mlh1 strain growth inhibition, stronger effect = higher value
How it was run: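 Compounds are applied to a genetically altered yeast strain, and its growth is compared with that of vehicle-treated cultures to give percent inhibition.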

[14] = NCI Yeast Anticancer Drug Screen. Data for the sgs1 strain (AID 173);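 also: 0% = growth of vehicle-only control cultures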; conditions: S. cerevisiae sgs1 mutant, stronger effect = higher value
How it was run: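 Compounds applied to genetically altered yeast; growth compared with vehicle-treated cultures to give % inhibition.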

[15] = NCI Yeast Anticancer Drug Screen. Data for the mlh1 rad18 strain (AID 175); conditions: S. cerevisiae mlh1 rad18 strain growth inhibition, stronger effect = higher value
How it was run: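 Cells of a genetically altered yeast strain, deficient in DNA damage repair, were treated with compound. Their growth was then compared with that of vehicle-treated cultures to give inhibition.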

[16] = NCI Yeast Anticancer Drug Screen. Data for the rad18 strain (AID 177); conditions: S. cerevisiae rad18 mutant growth inhibition, stronger effect = higher value
How it was run: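 Compounds are applied to a repair-deficient yeast strain, and growth is compared with that of vehicle-treated cultures to give percent inhibition.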

[17] = at 5.0 µM (retest, dose inferred, filed as 0.5)
[18] = at 50.0 µM (retest, dose inferred, filed as 5.0)

Measured: growth inhibition

CC[N+]1(C)CCC(O)(c2ccc(OC)cc2)C(C(=O)c2ccc(OC)cc2)C1 (stereo not drawn)
inactive: [1]; at 1.2 µM -10% | [1]; at 3.7 µM -13% | [1]; at 11.0 µM -22% | [1]; at 33.0 µM -19% | [1]; at 100.0 µM -20% | [2]; at 1.2 µM -69% | [2]; at 3.7 µM -76% | [2]; at 11.0 µM -72% | [2]; at 33.0 µM -62% | [2]; at 100.0 µM -58% | [3]; at 1.2 µM -32% | [3]; at 3.7 µM -32% | [3]; at 11.0 µM -38% | [3]; at 33.0 µM -35% | [3]; at 100.0 µM -23% | [4]; at 1.2 µM -39% | [4]; at 3.7 µM -52% | [4]; at 11.0 µM -54% | [4]; at 33.0 µM -54% | [4]; at 100.0 µM -44% | [5]; at 1.2 µM -24% | [5]; at 3.7 µM -19% | [5]; [17] 24% | [5]; at 11.0 µM -37% | [5]; at 33.0 µM -21% | [5]; [18] 28% | [5]; at 50.0 µM -1.2% | [5]; at 100.0 µM -30% | [6]; at 1.2 µM -63% | [6]; at 3.7 µM -56% | [6]; [17] 7% | [6]; at 11.0 µM -69% | [6]; at 33.0 µM -61% | [6]; [18] 23% | [6]; at 50.0 µM 14.8% | [6]; at 100.0 µM -74% | [7]; at 1.2 µM 6% | [7]; at 3.7 µM 0% | [7]; at 11.0 µM -33% | [7]; at 33.0 µM -3% | [7]; at 100.0 µM -27% | [8]; at 50.0 µM -4.7% | [9]; at 1.2 µM -13% | [9]; at 3.7 µM -3% | [9]; at 11.0 µM -14% | [9]; at 33.0 µM -4% | [9]; at 100.0 µM -20% | [10]; at 50.0 µM 20.1% | [11]; at 1.2 µM -49% | [11]; at 3.7 µM -42% | [11]; [17] 35% | [11]; at 11.0 µM -61% | [11]; at 33.0 µM -52% | [11]; at 50.0 µM 8.55% | [11]; at 100.0 µM -68% | [12]; at 1.2 µM -21% | [12]; at 3.7 µM -15% | [12]; at 11.0 µM -14% | [12]; at 33.0 µM -16% | [12]; at 100.0 µM -22% | [13]; at 1.2 µM -78% | [13]; at 3.7 µM -64% | [13]; at 11.0 µM -16% | [13]; at 33.0 µM -55% | [13]; at 100.0 µM -62% | [14]; at 1.2 µM -10% | [14]; at 3.7 µM -37% | [14]; at 11.0 µM -49% | [14]; at 33.0 µM -44% | [14]; at 100.0 µM -50% | [15]; [17] 25% | [15]; [18] 29% | [15]; at 50.0 µM 6.75% | [16]; at 1.2 µM -7% | [16]; at 3.7 µM -17% | [16]; at 11.0 µM -13% | [16]; at 33.0 µM -23% | [16]; at 100.0 µM -23%
active: [8]; [17] 87% | [8]; [18] 95% | [10]; [17] 86% | [10]; [18] 97% | [11]; [18] 91%
